This passage reports sensor-assay potency score (higher = more potent) results from the OligoGym collection.
Further: reference of the scale not given here.

This assay addresses FLG. Kind of assay: pooled miR-30 sensor sort-seq; sequence = guide strand. To be noted: shRNA.
Take TTCAGAACTAGATTCATGCCTT: the sensor-assay potency score (higher = more potent) amounted to 0.702.

The sequence TTTATCATGATGACTGTGCTTT came in with a sensor-assay potency score (higher = more potent) of 0.582.

TTTCTCTGCTTGCACTTCTGGA returned a sensor-assay potency score (higher = more potent) of -0.359.

AATTGTAACTAACACTTCCGTG gave a sensor-assay potency score (higher = more potent) of -0.414.

In turn, TTTACTTGAGTTATGATGGTTT gave a sensor-assay potency score (higher = more potent) of 0.102.

TAATCTGCACTACCATAGCTGC: the sensor-assay potency score (higher = more potent) is -1.29.

Regarding TTTGTCTGCTGACACTTCTGGA, the sensor-assay potency score (higher = more potent) is -0.531.

As for TAGACTCATAATATGCTTGAGC, the sensor-assay potency score (higher = more potent) was -0.577.

Sequence TTCTAATAGACTATCAGTGGTG registered a sensor-assay potency score (higher = more potent) of -0.268.

On to TTTCTTCTAATAGACTATCAGT, for which the sensor-assay potency score (higher = more potent) was -0.739.

The sequence TTGTCTGCTTGCACTTCTGGAT returned a sensor-assay potency score (higher = more potent) of -0.517.

For TTTTGAGTCATTCTTCCTGTAT, the sensor-assay potency score (higher = more potent) was -0.417.

In turn, ATTGTAACTAACACTTCCGTGC yielded a sensor-assay potency score (higher = more potent) of 0.359.

Sequence TAGAATGGCCACATAAACCTGG had a sensor-assay potency score (higher = more potent) of 0.301.

For TTGTTCTGCTTGCACTTCTGGA, the sensor-assay potency score (higher = more potent) was -0.702.

TATGAGTAGGTGAATATCCTTT returned a sensor-assay potency score (higher = more potent) of -0.066.

In turn, TTTGTCTGCTTGCACTTCTGGA returned a sensor-assay potency score (higher = more potent) of -0.568.

The sequence TTTTTTTGAATATTGCTTGAAA yielded a sensor-assay potency score (higher = more potent) of -0.0278.

In turn, TTTCATAATCATATACTCCTTC showed a sensor-assay potency score (higher = more potent) of 0.805.

As for TAATCTAGTATTTTCAGTCTTG, the sensor-assay potency score (higher = more potent) came out at 0.133.

With TTGTCTGCTGACACTTCTGGAT, the sensor-assay potency score (higher = more potent) was -0.488.
